Inconclusive results are not listed. Active and inactive are the calls of the source. How the source made its calls: active means hit-call score of the fitted dose curve at least 0.9, where 1 is the maximum; inconclusive means response in the unintended direction; inactive means score below 0.9.
Tests used:
[1] = target: human Protein Tyrosine Phosphatase Non-receptor Type 2 (PTPN2), PTPN2 (gene 5771) (UniProt P17706); assay: NVS_ENZ_hPTPN2: NovaScreen (NVS) Enzymatic Assay for human Protein Tyrosine Phosphatase Non-receptor Type 2 (PTPN2) (AID 2283207)
Chain of human Protein Tyrosine Phosphatase Non-receptor Type 2 (PTPN2), PTPN2 (gene 5771) (P17706 whole entry, looked up): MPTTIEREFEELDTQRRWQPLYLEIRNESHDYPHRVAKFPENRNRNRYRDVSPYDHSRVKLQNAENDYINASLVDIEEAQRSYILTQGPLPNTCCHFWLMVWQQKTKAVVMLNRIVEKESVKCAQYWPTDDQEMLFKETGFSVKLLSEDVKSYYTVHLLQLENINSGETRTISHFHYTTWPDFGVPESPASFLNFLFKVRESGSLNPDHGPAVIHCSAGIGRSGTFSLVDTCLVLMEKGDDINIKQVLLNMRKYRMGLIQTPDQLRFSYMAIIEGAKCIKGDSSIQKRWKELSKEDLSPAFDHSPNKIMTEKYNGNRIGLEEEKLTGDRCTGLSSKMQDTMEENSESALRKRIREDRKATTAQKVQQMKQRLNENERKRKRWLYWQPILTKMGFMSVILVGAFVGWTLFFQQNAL
Experimental: (§1) NVS_ENZ_hPTPN2 is a biochemical, single-readout assay that uses extracted gene-proteins in a cell-free assay. Measurements were taken 1 hour after chemical dosing in a 384-well plate.NVS_ENZ_hPTPN2 is one of one assay component(s) measured or calculated from the NVS_ENZ_hPTPN2 assay. It is designed to make measurements of enzyme activity, a form of enzyme reporter, as detected with fluorescence intensity signals by Fluorescence and electrophoretic mobility shift technology.Data from the assay component NVS_ENZ_hPTPN2 was analyzed into 1 assay endpoint. This assay endpoint, NVS_ENZ_hPTPN2, was analyzed in the positive analysis fitting direction relative to DMSO as the negative control and baseline of activity. Using a type of enzyme reporter, loss-of-signal activity can be used to understand changes in the enzymatic activity as they relate to the gene PTPN2. Furthermore, this assay endpoint can be referred to as a primary readout, because this assay has produced multiple assay endpoints where this one serves a enzymatic activity function. To generalize the intended target to other relatable targets, this assay endpoint is annotated to the phosphatase intended target family, where the subfamily is non-receptor tyrosine phosphatase.
(§2) Binding assays used specific radioligands (tritiated, iodinated) with non-radioactive competitive displacement ligands in agonist or antagonist protocols (as indicated) and various reference compounds and inhibitors to titrate specific binding to receptors and transporters. Most enzyme assays (CYPs, kinases, phosphatases, proteases, HDACs) used recombinant protein and specific substrates (fluorescence mostly, some colorimetric and radioactive) and inhibitors, followed by a biochemical separation of substrate and product. All assays for the biochemical HTS were initially run in duplicate at a single concentration (10 uM for CYP450 assays and 25 uM for all others). […] Each assay was run with positive and negative controls, and concurrent controls on every plate. The follow-up (secondary) screen tested active chemical-pairs in concentration series, as well as a few additional assays not tested in the primary screen, some selected negative inactives, and several cases re-run in the concentration series for confirmatory purposes.

[2] = target: human Raf-1 Proto-Oncogene, serine/threonine Kinase (RAF1), RAF1 (gene 5894) (UniProt P04049); assay: NVS_ENZ_hRAF1: NovaScreen (NVS) Enzymatic Assay for human Raf-1 Proto-Oncogene, serine/threonine Kinase (RAF1) (AID 2283216)
Chain of human Raf-1 Proto-Oncogene, serine/threonine Kinase (RAF1), RAF1 (gene 5894) (P04049 whole entry, looked up): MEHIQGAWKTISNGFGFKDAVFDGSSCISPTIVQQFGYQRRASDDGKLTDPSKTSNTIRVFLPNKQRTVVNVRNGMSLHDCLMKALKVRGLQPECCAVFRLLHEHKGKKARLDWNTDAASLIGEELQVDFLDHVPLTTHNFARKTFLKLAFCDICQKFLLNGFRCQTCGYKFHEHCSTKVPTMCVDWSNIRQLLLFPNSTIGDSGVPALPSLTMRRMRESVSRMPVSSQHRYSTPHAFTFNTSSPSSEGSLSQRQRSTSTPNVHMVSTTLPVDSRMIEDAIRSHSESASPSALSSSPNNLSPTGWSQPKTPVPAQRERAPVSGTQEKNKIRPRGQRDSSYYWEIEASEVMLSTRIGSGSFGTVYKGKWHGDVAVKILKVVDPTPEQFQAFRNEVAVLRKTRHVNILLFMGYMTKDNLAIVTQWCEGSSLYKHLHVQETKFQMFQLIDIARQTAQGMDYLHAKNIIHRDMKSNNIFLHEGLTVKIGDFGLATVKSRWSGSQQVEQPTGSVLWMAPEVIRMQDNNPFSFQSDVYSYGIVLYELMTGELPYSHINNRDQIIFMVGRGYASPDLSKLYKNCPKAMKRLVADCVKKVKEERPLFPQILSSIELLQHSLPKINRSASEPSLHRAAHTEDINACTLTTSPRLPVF
How it was run: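 Single-point screening at 25 uM (duplicate), followed by singleton concentration-response to 50 uM maximum for chemicals exceeding threshold. Enzyme activity from fluorescent substrate-product mobility-shift separation after 1 h, relative to DMSO.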

[3] = target: Tyrosine-protein phosphatase non-receptor type 14 (Homo sapiens) (UniProt Q15678); assay: NVS_ENZ_hPTPN14: NovaScreen (NVS) Enzymatic Assay for human Protein Tyrosine Phosphatase Non-receptor Type 14 (PTPN14) (AID 2283206)
Chain of Tyrosine-protein phosphatase non-receptor type 14 (Homo sapiens) (Q15678 whole entry, looked up): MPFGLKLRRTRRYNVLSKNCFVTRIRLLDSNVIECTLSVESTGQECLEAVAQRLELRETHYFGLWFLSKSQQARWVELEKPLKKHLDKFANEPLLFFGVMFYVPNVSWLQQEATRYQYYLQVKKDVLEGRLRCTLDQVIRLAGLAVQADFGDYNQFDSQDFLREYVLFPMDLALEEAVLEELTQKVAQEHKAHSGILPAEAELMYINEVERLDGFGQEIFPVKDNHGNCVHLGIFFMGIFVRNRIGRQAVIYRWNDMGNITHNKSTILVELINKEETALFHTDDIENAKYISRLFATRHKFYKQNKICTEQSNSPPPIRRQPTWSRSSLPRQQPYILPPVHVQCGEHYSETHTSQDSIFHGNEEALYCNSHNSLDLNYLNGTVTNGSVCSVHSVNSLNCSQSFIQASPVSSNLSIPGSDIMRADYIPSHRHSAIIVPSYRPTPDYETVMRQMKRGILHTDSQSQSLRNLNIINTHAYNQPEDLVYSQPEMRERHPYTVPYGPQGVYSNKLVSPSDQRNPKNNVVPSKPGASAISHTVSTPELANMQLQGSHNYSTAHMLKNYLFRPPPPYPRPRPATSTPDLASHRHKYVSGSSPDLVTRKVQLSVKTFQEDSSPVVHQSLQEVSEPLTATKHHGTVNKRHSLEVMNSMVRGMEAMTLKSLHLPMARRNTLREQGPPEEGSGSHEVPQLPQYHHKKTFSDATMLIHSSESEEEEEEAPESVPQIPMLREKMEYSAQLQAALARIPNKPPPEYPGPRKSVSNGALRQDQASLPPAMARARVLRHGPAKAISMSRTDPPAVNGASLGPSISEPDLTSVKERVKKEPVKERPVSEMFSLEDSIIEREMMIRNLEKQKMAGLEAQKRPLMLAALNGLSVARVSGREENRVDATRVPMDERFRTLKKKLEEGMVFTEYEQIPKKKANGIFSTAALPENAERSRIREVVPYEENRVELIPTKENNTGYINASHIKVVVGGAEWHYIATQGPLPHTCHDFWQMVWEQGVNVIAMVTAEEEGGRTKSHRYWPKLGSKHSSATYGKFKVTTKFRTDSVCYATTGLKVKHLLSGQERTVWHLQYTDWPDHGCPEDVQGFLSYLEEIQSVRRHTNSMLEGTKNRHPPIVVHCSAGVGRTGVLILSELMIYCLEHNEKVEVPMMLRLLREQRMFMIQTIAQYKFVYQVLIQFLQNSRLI
Experimental: NVS_ENZ_hPTPN14 is a biochemical, single-readout assay that uses extracted gene-proteins in a cell-free assay. Measurements were taken 0.5 hour after chemical dosing in a 384-well plate.NVS_ENZ_hPTPN14 is one of one assay component(s) measured or calculated from the NVS_ENZ_hPTPN14 assay. It is designed to make measurements of enzyme activity, a form of enzyme reporter, as detected with fluorescence intensity signals by Fluorescence and electrophoretic mobility shift technology.Data from the assay component NVS_ENZ_hPTPN14 was analyzed into 1 assay endpoint. This assay endpoint, NVS_ENZ_hPTPN14, was analyzed in the positive analysis fitting direction relative to DMSO as the negative control and baseline of activity. Using a type of enzyme reporter, loss-of-signal activity can be used to understand changes in the enzymatic activity as they relate to the gene PTPN14. Furthermore, this assay endpoint can be referred to as a primary readout, because this assay has produced multiple assay endpoints where this one serves a enzymatic activity function. To generalize the intended target to other relatable targets, this assay endpoint is annotated to the phosphatase intended target family, where the subfamily is non-receptor tyrosine phosphatase.
(§3) Binding assays used specific radioligands (tritiated, iodinated) with non-radioactive competitive displacement ligands in agonist or antagonist protocols (as indicated) and various reference compounds and inhibitors to titrate specific binding to receptors and transporters. Most enzyme assays (CYPs, kinases, phosphatases, proteases, HDACs) used recombinant protein and specific substrates (fluorescence mostly, some colorimetric and radioactive) and inhibitors, followed by a biochemical separation of substrate and product. All assays for the biochemical HTS were initially run in duplicate at a single concentration (10 uM for CYP450 assays and 25 uM for all others). Assay-chemical combinations meeting a pre-defined threshold (e.g., 30% inhibition and other criteria defined below) were then run in singleton concentration-response format with maximum concentration of 20 uM for CYPs and 50 uM for all others. Each assay was run with positive and negative controls, and concurrent controls on every plate. The follow-up (secondary) screen tested active chemical-pairs in concentration series, as well as a few additional assays not tested in the primary screen, some selected negative inactives, and several cases re-run in the concentration series for confirmatory purposes.

[4] = target: human Sirtuin 2 (SIRT2), SIRT2 (gene 22933) (UniProt Q8IXJ6); assay: NVS_ENZ_hSIRT2: NovaScreen (NVS) Enzymatic Assay for human Sirtuin 2 (SIRT2) (AID 2283217)
Chain of human Sirtuin 2 (SIRT2), SIRT2 (gene 22933) (Q8IXJ6 whole entry, looked up): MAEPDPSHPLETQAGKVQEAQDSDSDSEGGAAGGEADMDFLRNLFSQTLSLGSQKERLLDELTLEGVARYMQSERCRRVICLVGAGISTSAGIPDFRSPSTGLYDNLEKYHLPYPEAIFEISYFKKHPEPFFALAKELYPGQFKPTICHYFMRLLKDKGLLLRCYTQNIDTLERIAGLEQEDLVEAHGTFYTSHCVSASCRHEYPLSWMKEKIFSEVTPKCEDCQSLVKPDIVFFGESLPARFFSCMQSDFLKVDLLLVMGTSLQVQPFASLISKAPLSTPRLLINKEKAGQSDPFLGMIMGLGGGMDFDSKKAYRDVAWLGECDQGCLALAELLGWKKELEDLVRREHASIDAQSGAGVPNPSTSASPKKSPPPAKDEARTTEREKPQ
How it was run: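 Single-point duplicate screen at 25 uM, then concentration-response (max 50 uM) for chemicals passing threshold. Enzyme activity of recombinant human SIRT2 measured after 1 hr by fluorescence with mobility-shift separation of product; DMSO baseline.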

[5] = target: human Protein Tyrosine Phosphatase Non-receptor Type 9 (PTPN9), PTPN9 (gene 5780) (UniProt P43378); assay: NVS_ENZ_hPTPN9: NovaScreen (NVS) Enzymatic Assay for human Protein Tyrosine Phosphatase Non-receptor Type 9 (PTPN9) (AID 2283209)
How it was run: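 Sf9-expressed enzyme in a cell-free assay, fluorescence read 1.33 h after dosing with mobility-shift separation of substrate and product. Tested at 25 uM in duplicate, then up to 50 uM; signal loss versus DMSO.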

[6] = target: human Protein Tyrosine Phosphatase Receptor Type M (PTPRM), PTPRM (gene 5797) (UniProt P28827); assay: NVS_ENZ_hPTPRM: NovaScreen (NVS) Enzymatic Assay for human Protein Tyrosine Phosphatase Receptor Type M (PTPRM) (AID 2283215)
How it was run: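 Read-out is fluorescence after electrophoretic separation of substrate and product, taken 1.33 h post-dosing with recombinant enzyme. Compounds screened at 25 uM in duplicate, then concentration series for actives; activity as signal loss relative to DMSO.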

[7] = target: human Protein Tyrosine Phosphatase Receptor Type F (PTPRF), PTPRF (gene 5792) (UniProt P10586); assay: NVS_ENZ_hPTPRF: NovaScreen (NVS) Enzymatic Assay for human Protein Tyrosine Phosphatase Receptor Type F (PTPRF) (AID 2283213)
Experimental: as §1, with “NVS_ENZ_hPTPRF” for “NVS_ENZ_hPTPN2”, “plate.NVS_ENZ_hPTPRF” for “plate.NVS_ENZ_hPTPN2”, “NVS_ENZ_hPTPRF,” for “NVS_ENZ_hPTPN2,”, “PTPRF.” for “PTPN2.”, “receptor” for “non-receptor”
as §3

[8] = target: human Protein Tyrosine Phosphatase Non-receptor Type 4 (PTPN4), PTPN4 (gene 5775) (UniProt P29074); assay: NVS_ENZ_hPTPN4: NovaScreen (NVS) Enzymatic Assay for human Protein Tyrosine Phosphatase Non-receptor Type 4 (PTPN4) (AID 2283208)
Experimental: NVS_ENZ_hPTPN4 is a biochemical, single-readout assay that uses extracted gene-proteins from SF9 in a cell-free assay. Measurements were taken 1.33 hours after chemical dosing in a 384-well plate.NVS_ENZ_hPTPN4 is one of one assay component(s) measured or calculated from the NVS_ENZ_hPTPN4 assay. It is designed to make measurements of enzyme activity, a form of enzyme reporter, as detected with fluorescence intensity signals by Fluorescence and electrophoretic mobility shift technology.Data from the assay component NVS_ENZ_hPTPN4 was analyzed into 1 assay endpoint. This assay endpoint, NVS_ENZ_hPTPN4, was analyzed in the positive analysis fitting direction relative to DMSO as the negative control and baseline of activity. Using a type of enzyme reporter, loss-of-signal activity can be used to understand changes in the enzymatic activity as they relate to the gene PTPN4. Furthermore, this assay endpoint can be referred to as a primary readout, because this assay has produced multiple assay endpoints where this one serves a enzymatic activity function. To generalize the intended target to other relatable targets, this assay endpoint is annotated to the phosphatase intended target family, where the subfamily is non-receptor tyrosine phosphatase. […]

[9] = target: human Protein Tyrosine Phosphatase Receptor Type B (PTPRB), PTPRB (gene 5787) (UniProt P23467); assay: NVS_ENZ_hPTPRB: NovaScreen (NVS) Enzymatic Assay for human Protein Tyrosine Phosphatase Receptor Type B (PTPRB) (AID 2283211)
Chain of human Protein Tyrosine Phosphatase Receptor Type B (PTPRB), PTPRB (gene 5787) (P23467 whole entry, looked up): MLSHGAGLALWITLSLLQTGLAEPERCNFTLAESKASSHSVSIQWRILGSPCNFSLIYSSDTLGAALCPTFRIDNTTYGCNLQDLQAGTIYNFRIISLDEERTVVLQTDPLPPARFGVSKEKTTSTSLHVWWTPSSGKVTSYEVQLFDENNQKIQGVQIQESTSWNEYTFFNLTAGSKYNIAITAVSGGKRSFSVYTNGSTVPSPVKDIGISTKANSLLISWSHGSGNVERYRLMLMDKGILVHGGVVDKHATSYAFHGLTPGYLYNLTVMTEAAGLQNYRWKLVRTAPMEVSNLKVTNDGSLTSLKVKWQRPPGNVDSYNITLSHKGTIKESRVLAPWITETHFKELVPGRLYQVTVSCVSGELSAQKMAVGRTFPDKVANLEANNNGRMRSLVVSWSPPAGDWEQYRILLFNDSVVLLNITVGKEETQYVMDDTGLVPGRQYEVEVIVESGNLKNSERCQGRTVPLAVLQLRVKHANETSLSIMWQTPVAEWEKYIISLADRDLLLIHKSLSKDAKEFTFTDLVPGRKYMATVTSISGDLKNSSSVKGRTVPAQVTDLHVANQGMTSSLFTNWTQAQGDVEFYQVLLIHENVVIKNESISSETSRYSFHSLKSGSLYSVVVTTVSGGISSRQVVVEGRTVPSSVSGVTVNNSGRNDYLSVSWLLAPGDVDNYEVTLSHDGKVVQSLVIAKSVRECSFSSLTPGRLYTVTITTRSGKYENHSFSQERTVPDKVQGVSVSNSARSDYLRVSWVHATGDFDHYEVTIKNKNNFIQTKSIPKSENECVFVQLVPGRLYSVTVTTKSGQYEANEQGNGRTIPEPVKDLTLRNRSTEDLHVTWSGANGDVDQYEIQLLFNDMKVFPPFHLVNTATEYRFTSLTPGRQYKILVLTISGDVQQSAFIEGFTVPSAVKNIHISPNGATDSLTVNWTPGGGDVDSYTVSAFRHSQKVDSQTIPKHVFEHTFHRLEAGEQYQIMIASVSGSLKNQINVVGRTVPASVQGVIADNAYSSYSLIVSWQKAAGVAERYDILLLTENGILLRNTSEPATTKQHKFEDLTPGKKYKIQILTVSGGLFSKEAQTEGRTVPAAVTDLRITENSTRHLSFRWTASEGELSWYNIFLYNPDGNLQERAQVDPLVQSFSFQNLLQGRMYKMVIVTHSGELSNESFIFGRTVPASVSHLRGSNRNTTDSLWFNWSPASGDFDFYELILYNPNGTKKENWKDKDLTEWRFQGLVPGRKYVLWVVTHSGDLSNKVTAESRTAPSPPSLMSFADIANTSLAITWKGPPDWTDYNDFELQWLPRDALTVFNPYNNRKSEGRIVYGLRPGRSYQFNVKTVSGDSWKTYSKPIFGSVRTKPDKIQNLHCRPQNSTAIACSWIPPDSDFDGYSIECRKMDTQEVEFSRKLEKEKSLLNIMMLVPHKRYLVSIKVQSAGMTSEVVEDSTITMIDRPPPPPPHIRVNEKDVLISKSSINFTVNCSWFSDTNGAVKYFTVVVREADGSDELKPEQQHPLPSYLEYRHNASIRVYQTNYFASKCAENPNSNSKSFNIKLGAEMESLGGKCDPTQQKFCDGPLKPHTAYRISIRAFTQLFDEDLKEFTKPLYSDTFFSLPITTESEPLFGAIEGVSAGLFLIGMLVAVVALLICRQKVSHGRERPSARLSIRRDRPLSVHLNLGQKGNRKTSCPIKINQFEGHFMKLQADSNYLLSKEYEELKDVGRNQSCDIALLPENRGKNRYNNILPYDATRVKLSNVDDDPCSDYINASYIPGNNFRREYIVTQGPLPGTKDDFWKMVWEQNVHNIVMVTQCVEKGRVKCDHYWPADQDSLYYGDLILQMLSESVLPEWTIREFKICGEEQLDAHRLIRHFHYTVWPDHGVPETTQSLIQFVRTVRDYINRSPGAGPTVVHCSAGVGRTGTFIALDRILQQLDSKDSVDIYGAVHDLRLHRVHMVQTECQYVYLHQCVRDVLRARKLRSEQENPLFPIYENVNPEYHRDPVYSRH
How it was run: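 Recombinant human PTPRB with a fluorescent substrate, product separated by electrophoretic mobility shift; read 1 h after dosing. Primary screen in duplicate at 25 uM; actives then retested in concentration series; loss of signal versus DMSO.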

[10] = target: human Rho Associated Coiled-coil Containing Protein Kinase 1 (ROCK1), ROCK1 (gene 6093) (UniProt Q13464); assay: NVS_ENZ_hROCK1: NovaScreen (NVS) Enzymatic Assay for human Rho Associated Coiled-coil Containing Protein Kinase 1 (ROCK1) (AID 2283214)
Experimental: as §1, with “NVS_ENZ_hROCK1” for “NVS_ENZ_hPTPN2”, “plate.NVS_ENZ_hROCK1” for “plate.NVS_ENZ_hPTPN2”, “NVS_ENZ_hROCK1,” for “NVS_ENZ_hPTPN2,”, “ROCK1.” for “PTPN2.”, “kinase” for “phosphatase”, “serine/threonine kinase.” for “non-receptor tyrosine phosphatase.”
as §2, with “The follow-up (secondary) screen tested active chemical-pairs in concentration series, as well as a few additional assays not tested in the primary screen, some selected negative inactives, and several cases re-run in the concentration series for confirmatory purposes.” left out

Q: Which results are given for CN/C(=N\[N+](=O)[O-])NCc1cnc(Cl)s1?
A: outcome [1]: inactive; outcome [2]: inactive

Q: For COP(=S)(OC)Oc1ccc([N+](=O)[O-])c(C)c1, which outcome [3] is on record?
A: The outcome was “inactive”.

Q: And the AC50 [4]?
A: Its AC50 is 12.1 µM (active).

Q: Which results are given for O=C1C2CC=CCC2C(=O)N1SC(Cl)(Cl)Cl (stereo not given)?
A: outcome [3]: inactive; AC50 [1]: 46.9 µM (active); outcome [5]: inactive; outcome [6]: inactive; AC50 [4]: 13 µM (active)

Q: For CN=C=S, which outcome [7] is on record?
A: The outcome was “inactive”.

Q: And the outcome [2]?
A: The outcome was “inactive”.

Q: With CCCC(=NOCC)C1=C(O)CC(CC(C)SCC)CC1=O (stereo not given) as the compound, how does the outcome [1] read?
A: The outcome was “inactive”.

Q: And the AC50 [8]?
A: Its AC50 is 17.9 µM (active).

Q: What about the AC50 [5] of the same compound?
A: The AC50 was 42.2 µM (active).

Q: And the outcome [9]?
A: The outcome was “inactive”.

Q: What about the outcome [7] of the same compound?
A: Its outcome is “inactive”.

Q: What about the outcome [6] of the same compound?
A: Its outcome is “inactive”.

Q: What about the outcome [2] of the same compound?
A: Its outcome is “inactive”.

Q: With CCC(C)n1c(=O)[nH]c(C)c(Br)c1=O (stereo not given) as the compound, how does the outcome [7] read?
A: Its outcome is “inactive”.

Q: With CCOc1nc(F)cc2nc(S(=O)(=O)Nc3c(Cl)cccc3Cl)nn12 as the compound, how does the outcome [7] read?
A: The outcome was “inactive”.

Q: CS(=O)(=O)c1cc(C(F)(F)F)ccc1C(=O)c1cnoc1C1CC1 was tested. Which outcome [3] did it give?
A: Its outcome is “inactive”.

Q: CCOP(=S)(OCC)Oc1nc(Cl)n(C(C)C)n1 was tested. Which outcome [10] did it give?
A: Its outcome is “inactive”.

Q: For CCOP(=O)(OCC)Oc1nc(Cl)c(Cl)cc1Cl, which outcome [3] is on record?
A: The outcome was “inactive”.

Q: N#Cc1c(Cl)cccc1Cl was tested. Which outcome [9] did it give?
A: The outcome was “inactive”.

Q: And the outcome [7]?
A: The outcome was “inactive”.

Q: What does the source list for CCOC(=O)C(C)OC(=O)c1cc(Oc2ccc(C(F)(F)F)cc2Cl)ccc1[N+](=O)[O-] (stereo not given)?
A: outcome [1]: inactive; outcome [10]: inactive; outcome [2]: inactive

Q: With N#CN=C1SCCN1Cc1ccc(Cl)nc1 as the compound, how does the outcome [1] read?
A: The outcome was “inactive”.

Q: With COC(=O)c1c(C(F)F)nc(C(F)(F)F)c(C2=NCCS2)c1CC(C)C as the compound, how does the outcome [2] read?
A: Its outcome is “inactive”.

Q: CCN(CC)C(=O)C(C)Oc1cccc2ccccc12 (stereo not given) was tested. Which outcome [1] did it give?
A: The outcome was “inactive”.

Q: Which AC50 [4] does the source give for CCCCC(O)(Cn1cncn1)c1ccc(Cl)cc1Cl (stereo not given) here?
A: The AC50 was 15.9 µM (active).

Q: For CCCCOCN(C(=O)CCl)c1c(CC)cccc1CC, which outcome [10] is on record?
A: Its outcome is “inactive”.

Q: For COc1ccc(-c2ccccc2)cc1NNC(=O)OC(C)C, which outcome [2] is on record?
A: Its outcome is “inactive”.

Q: Which outcome [9] does the source give for O=c1n(Cl)c(=O)n(Cl)c(=O)n1Cl here?
A: The outcome was “inactive”.

Q: How did the outcome [3] turn out when COP(=S)(OC)SCn1nnc2ccccc2c1=O was run?
A: Its outcome is “inactive”.

Q: What about the outcome [7] of the same compound?
A: Its outcome is “inactive”.

Q: What about the outcome [2] of the same compound?
A: Its outcome is “inactive”.

Q: How did the outcome [2] turn out when CS(=O)(=O)c1ccc(C(=O)C2C(=O)CCCC2=O)c([N+](=O)[O-])c1 was run?
A: The outcome was “inactive”.

Q: Which outcome [2] does the source give for CC1(C)C(C=C(Cl)Cl)C1C(=O)OC(C#N)c1cccc(Oc2ccccc2)c1 (stereo not given) here?
A: The outcome was “inactive”.
